# From PubChem BioAssay AID588675 (Johns Hopkins Ion Channel Center, 2011)
# In all, about 310,000 compounds went through this assay and about 1,900 (0.61%) were called active.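 How the source made its calls: active means plate-corrected calcium response at least 3 library SD above typical, normal starting fluorescence, not activating the receptor alone; inactive means the rest.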 The list comes from a sample in which actives are over-represented; it also holds similar structures and randomly drawn compounds.
# Molecular target: Mas-related G-protein coupled receptor member X1 (Homo sapiens) (UniProt Q96LB2)
# Assay: allosteric enhancers of human MrgX1 signaling – HEK293 cells, Fluo-4 calcium flux, primary screen (AID 588675);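 further: compound read alongside a low EC10 to EC30 dose of BAM8-22 agonist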;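 on B-score: peak minus trough fluorescence over baseline measured at the second addition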
# Conditions: MrgX1-HEK293, Fluo-4 calcium flux, FDSS, at 10 µM; active compounds read high
# Mas-related G-protein coupled receptor member X1 (Homo sapiens), sequence (Q96LB2 whole entry, looked up): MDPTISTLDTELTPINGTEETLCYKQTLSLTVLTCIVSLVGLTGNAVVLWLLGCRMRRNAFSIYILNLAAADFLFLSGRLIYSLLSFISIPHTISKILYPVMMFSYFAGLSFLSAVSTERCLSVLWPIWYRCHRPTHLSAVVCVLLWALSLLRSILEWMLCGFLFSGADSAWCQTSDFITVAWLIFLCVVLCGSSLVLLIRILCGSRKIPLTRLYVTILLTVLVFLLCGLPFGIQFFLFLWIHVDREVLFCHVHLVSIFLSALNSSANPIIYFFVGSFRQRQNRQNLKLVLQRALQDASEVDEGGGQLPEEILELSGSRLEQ
row,SMILES,B-score
1,CCCC(=O)Nc1ncnc2c1ncn2[C@@H]1O[C@@H]2OP(=O)(O)OC[C@H]2[C@H]1OC(=O)CCC,inactive
2,COc1ccc(NC(=O)CN(C)C(=O)c2cc(-c3ccc(C)o3)nc3ccccc23)cc1,inactive
3,CN(CC(=O)Nc1cccc(F)c1)C(=O)C1CC(=O)N(CCc2ccccc2)C1 (stereo not given),inactive
4,Cc1ccc(SCC(=O)c2cc(C)c(OC(=S)N(C)C)c(C)c2)cc1,inactive
5,O=C(Nc1cccc(Cl)c1)c1cncn1-c1ccc(F)cc1,12.5 (active)
6,COc1ccc(Oc2cn[nH]c2-c2ccc(OC)cc2O)cc1,6.54 (active)
7,COc1ccc(CN(C)C(=O)Cc2ccsc2)c(OC)c1OC,inactive
8,COc1c(C(C)C)oc2cc3oc(=O)ccc3cc12,9.1 (active)
9,COc1ccc(S(=O)(=O)N2CCC(C(=O)N3CCc4ccccc4C3)CC2)cc1OC,inactive
10,CN(C)c1ccc(Nc2c3c4c(cccc4n(C)c2=O)C(=O)c2ccccc2-3)cc1,inactive
11,CCOc1ccc(OCC)c(NC(=O)CSc2nnc(Cn3cnc4ccccc43)n2C)c1,inactive
12,CC(=O)c1ccc(N=C2SCCCN2C(=O)C2CCCCC2)cc1,inactive
13,O=C(Nc1ccccc1N1CCN(c2ccccc2)CC1)c1cccc(F)c1,inactive
14,Cc1c(C(=O)N(C)CCc2cnn(C)c2)oc2c(F)cccc12,inactive
15,Cc1oc2cc([N+](=O)[O-])c(O)c([N+](=O)[O-])c2c1C(=O)c1ccc(Br)cc1,inactive
16,CSc1cccc(NC(=O)C2CCCN2S(=O)(=O)c2ccc3c(c2)CCC(=O)N3)c1 (stereo not given),inactive
17,CC(C)(Oc1ccc(C2CC2(Cl)Cl)cc1)C(=O)O (stereo not given),inactive
18,O=[N+]([O-])C(=c1ccc2c(c1)N1C3=C(CCCC3)CC3CCCCC31N=2)[N+](=O)[O-] (stereo not given),inactive
19,COCc1[nH][nH]c(=O)c1C=Nc1ccc(F)cc1F,inactive
20,COc1ccc(-c2nc3cc([N+](=O)[O-])ccc3o2)cc1OC,11 (active)
21,COc1ccc(-c2cc(C(=O)Nc3ccccc3O)c3ccccc3n2)cc1,inactive
22,CC1=C(C/C=C(\C)CCCC(C)CCCC(C)CCCC(C)C)C(=O)c2ccccc2C1=O (stereo not given),inactive
23,Cc1ccc(C)c(N2CCN(S(=O)(=O)c3c(C)[nH]c(C)c3C(=O)N3CCCC3)CC2)c1,inactive

row,SMILES,B-score
1,COc1ccccc1-n1nnnc1S(=O)(=O)Cc1ccc(Cl)cc1,inactive
2,Cc1ccc2c(c1)C1CN(C)CCC1N2S(=O)(=O)c1ccc(Oc2ccc([N+](=O)[O-])cc2)cc1 (stereo not given),inactive
3,CC1(C)CC(=O)c2cnc3nc4ccccc4n3c2C1,inactive
4,CC(C)CC(=O)N/C(N)=N/c1nc2ccccc2s1,12.9 (active)
5,CCOC(=O)c1ccccc1NC(=S)N1CCC(C(N)=O)CC1,inactive
6,COC(=O)C1=C(C)N(C)C(=S)NC1c1cc(OC)ccc1OC (stereo not given),inactive
7,Cn1c(=O)n(C)c2cc(S(=O)(=O)N3CCCc4ccccc43)ccc21,inactive
8,CC1CCN(c2ccc(-c3ccc(NC(=O)c4ccco4)cc3)nn2)CC1,inactive
9,COc1cc(OC)nc(N/N=C(\c2ccccc2)c2ccncc2)n1,9.14 (active)
10,Cc1nn2cc(-c3ccc(Cl)cc3)cnc2c1Br,inactive
11,COC(=O)c1ccc(/C=N/N2C(C)CCCC2C)cc1 (stereo not given),6.7 (active)
12,O=C(c1cccc([N+](=O)[O-])c1)N1CCN(C(=O)c2ccco2)CC1,inactive
13,CC(C)CC(=O)NC(=S)NCc1ccccc1,inactive
14,Cc1ccc(NS(=O)(=O)c2cn(C)c(=O)n(C)c2=O)c(C)c1,inactive
15,Clc1ccc(Cn2ncc3c(NCc4cccnc4)ncnc32)cc1,inactive
16,CC(NC(=O)c1ccc(N2CCNCC2)c([N+](=O)[O-])c1)C12CC3CC(CC(C3)C1)C2 (stereo not given),6.65 (active)
17,Cc1c(CC(=O)NCCCCCC(=O)O)c(=O)oc2cc3occ(-c4ccccc4)c3cc12,inactive
18,COc1ccc(CCNC(=O)C(Sc2ccccn2)c2ccccc2)cc1OC (stereo not given),8.72 (active)
19,COc1ccc(CNc2c(CO)cnc3c2cnn3C)cc1,inactive
20,O=C1CCC([N+](=O)[O-])C(c2ccccc2Br)N1 (stereo not given),8.17 (active)
21,COc1ccc(CCNc2nc3ccc(C)cc3n3cnnc23)cc1OC,inactive
22,CC(C)(C)NC(=O)CSc1nnc(NC(=O)CCc2ccccc2)s1,inactive
23,COc1ccccc1C(CNC(=O)c1cccc(NS(=O)(=O)c2ccc(Br)cc2)c1)N(C)C (stereo not given),inactive

row,SMILES,B-score
1,CC(=O)N1c2ccc(S(=O)(=O)N3CCCC(C(=O)NCc4ccc(Cl)cc4)C3)cc2CC1C (stereo not given),inactive
2,C=CCn1cc(Cl)cc(C(=O)Nc2ccccc2)c1=O,inactive
3,Cc1csc(=NC(=O)c2ccccc2)n1CCO,inactive
4,CC(=O)c1ccc(NC(=O)c2ccc(-n3cncn3)c([N+](=O)[O-])c2)cc1,inactive
5,Cc1occc(=O)c1OCc1ccc(F)cc1,inactive
6,CCOc1ccc(NC(=O)CCS(=O)(=O)c2ccc3c(c2)CCCN3C(=O)CC)cc1,inactive
7,CC(=O)N/N=C/c1cc2c(cc1[N+](=O)[O-])OCO2,inactive
8,CN1/C(=C\C=C2\N=C(c3ccc(F)cc3)OC2=O)C(C)(C)c2ccccc21,19.6 (active)
9,COc1ccc(-c2cc(C(F)(F)F)nc(NCc3cccnc3)n2)cc1,inactive
10,COC(=O)[C@]1(S(=O)(=O)c2ccccc2)C[C@@H]2ON=C(c3ccc(OC)cc3)[C@@H]2C1,inactive
11,COc1cc(C)c(C)cc1S(=O)(=O)N1CCCc2ccccc21,7.48 (active)
12,Cc1ccc2nc(Nc3ccccc3)cc(C)c2c1,14 (active)
13,CC(=O)Nc1ccc(Nc2c([N+](=O)[O-])cc(S(C)(=O)=O)cc2[N+](=O)[O-])cc1,inactive
14,O=S(=O)(Nc1ccc(Oc2ncccn2)c(Cl)c1)c1ccc(F)cc1,inactive
15,CCOc1cccc(NC(=O)CC#N)c1,inactive
16,Fc1ccc(COc2ccc(-c3nnco3)cc2)cc1,inactive
17,CCc1ccc(NC(=O)COC(=O)c2cccs2)cc1,inactive
18,O=C(NCc1ccccc1)C1=C[C@@H](C2CCCCC2)C[C@@H](OCc2ccc(CO)cc2)O1,inactive
19,O=C1C(Cc2ccc(O)cc2)NC(=S)N1Cc1ccccc1 (stereo not given),9.49 (active)
20,CCOc1cccc2c1OC1(CCCCC1)N1N=C(c3cccnc3)CC21 (stereo not given),inactive
21,CCN(c1cccc(C)c1)S(=O)(=O)c1ccc(-c2coc(C)n2)cc1,8.56 (active)
22,CCN(CC(=O)NC1CCS(=O)(=O)C1)S(=O)(=O)c1ccccc1 (stereo not given),inactive
23,Cn1cnnc1Sc1ccc(S(C)(=O)=O)cc1[N+](=O)[O-],12.1 (active)

row,SMILES,B-score
1,COC(=O)c1ccc(NC(=O)C(C)N2C(=O)c3ccccc3C2=O)cc1 (stereo not given),inactive
2,Cc1coc2cc3oc(=O)c(CCC(=O)O)c(C)c3cc12,inactive
3,CSc1nc(C)nc2c1c(=O)n(C)c(=O)n2C,inactive
4,CCCNc1c(N)c(=O)c1=O,inactive
5,CC1CCN(S(=O)(=O)c2ccc3[nH]c(=O)ccc3c2)CC1,inactive
6,S=c1nc(C23CC4CC(CC(C4)C2)C3)nc2sccn12,inactive
7,CCOc1ccc(NC(=O)N2CC=C(n3c(=O)[nH]c4ccccc43)CC2)cc1,7.16 (active)
8,Cc1ccc(NC(=O)C(C)OC(=O)Cc2c[nH]c3ccccc23)cc1S(=O)(=O)N1CCOCC1 (stereo not given),inactive
9,CCCCN(CCCC)CCC(O)c1cc2c(Cl)cc(Cl)cc2c2cc(C(F)(F)F)ccc12 (stereo not given),inactive
10,COc1ccc(-c2cc(C(=O)NC(Cc3c[nH]c4ccccc34)C(=O)O)c(C)o2)cc1OC (stereo not given),inactive
11,CC(N=Cc1nc(-c2ccccc2)oc1O)c1ccccc1 (stereo not given),inactive
12,Clc1ccc(Nc2ncnc3c2nnn3Cc2ccccc2)cc1,inactive
13,Cc1nc2sccn2c(=O)c1S(=O)(=O)NCCc1ccccc1,inactive
14,Cc1ccc(-c2nn(C(C)(C)C)c3ncnc(N)c23)cc1,inactive
15,Cc1ccc(-c2cc(C(=O)N/N=C/C=C/c3ccccc3)n[nH]2)o1,inactive
16,Cc1cccc(NC(=O)C(C)N2C(=O)C3C4CC(C(Br)C4Br)C3C2=O)c1 (stereo not given),9.03 (active)
17,CC(C)(C)c1ccc(Oc2ccc(N)cc2)cc1,inactive
18,CN(Cc1ccccc1)C(=O)C1CCCN(c2ncnc3c2nc2n3CCCCC2)C1 (stereo not given),inactive
19,CCOc1ccc(NC(=O)C(C)N2C(=O)c3ccccc3C2=O)cc1 (stereo not given),inactive
20,Cc1ccc2c(c1)c1ncn(Cc3ccc(F)cc3)c(=O)c1n2C,inactive
21,CCCc1ccc(OCCNC(=O)c2ccco2)cc1,inactive
